The text below walks through data of PubChem BioAssay (Tox21).

“And” between values parts separate entries of the source, which are not always exact repeats. Equal entries are not always repeated. Values without a mark were called inactive. Results filed as inconclusive are left out. The source made the active and inactive calls. Unless noted, calls come from the whole dose curve; as a rule, active = well fitted curve in the direction sought with a large enough effect in the repeat runs; inconclusive = weak or mixed curves; inactive = no such curve, though single readings can be large; an effect the other way counts as inactive or inconclusive.

A short description of experiment [1]: qHTS assay for small molecule agonists of the p53 signaling pathway - cell viability (AID 651633; calls by dose curve;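 note: p53RE-bla HCT reporter cells with a stable beta-lactamase p53 reporter; nearly all actives have a fitted effect of over 30% in size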). In a few lines: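 p53RE-bla cells were treated with compound for 16 hours at 37 C. Cytotoxicity was then measured as CellTiter-Glo luminescence after 30 min at room temperature.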
A general note: In qHTS, concentration-response curves come from the screen itself.

A short description of experiment [2]: qHTS assay for small molecules that induce genotoxicity in human embryonic kidney cells expressing luciferase-tagged ATAD5 - cell viability (AID 651634; calls by dose curve; note: nearly all actives have a fitted effect of over 25% in size). The essentials:
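Seeding of 2,000 HEK293T ATAD5-luciferase cells per well preceded pin-tool compound transfer. Plates sat 15.5 hr at 37C under 5% CO2, then fluorescence was read after 30 min with CellTiter-Fluor.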

Experiment [3] in a line: qHTS assay for small molecule disruptors of the mitochondrial membrane potential - cell viability (AID 720634; calls by dose curve;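 note: human HepG2 liver cancer cells; nearly all actives have a fitted effect of over 20% in size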). In a few lines: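 Measuring cytotoxicity alongside mitochondrial potential, the screen quantified ATP by luminescence in HepG2 cells after 1 hr compound incubation and a 30 min room-temperature CellTiter-Glo step.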
A short description of experiment [4]: qHTS assay to test for compound auto fluorescence at 590 nm (red) in HepG2 cells (AID 720674). In a few lines: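 Fluorescence at 590 nm emission following 540 nm excitation was recorded from HepG2 wells one hour after compound transfer, with DMSO-only wells as vehicle and Rose Bengal sodium equivalency as the scale.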
The nature of experiment [5]: qHTS assay to test for compound auto fluorescence at 535 nm (green) in HepG2 cells (AID 720675).
Experiment [6] in a line: qHTS assay to test for compound auto fluorescence at 460 nm (blue) in HEK293 cells (AID 720678). In a few lines: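 HEK293, 2,000 cells/well, 10% dialyzed FBS; attach 4-5 hr 37C; pin compound or DMSO; o/n 37C/5% CO2; fluorescence 405/460 nm; triamterene-equivalent units.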
The nature of experiment [7]: qHTS assay to test for compound auto fluorescence at 590 nm (red) in HEK293 cells (AID 720679). The essentials:
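Intensity at 540nm excitation and 590nm emission is reported as Rose Bengal sodium-equivalent autofluorescence. Measurements followed overnight exposure (37C, 5% CO2) of HEK293 cells, 2,000 per well, to 23 nL compound.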

The nature of experiment [8]: qHTS assay to test for compound auto fluorescence at 535 nm (green) in HEK293 cells (AID 720680).
Experiment [9] can be described thus: qHTS assay to test for compound auto fluorescence at 460 nm (blue) in HEK293 cell free culture (AID 720681). The essentials: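 Compounds were added to cell-free DMEM with 10% FBS and fluorescence read directly. The blue channel used 405 nm excitation and 460 nm emission, with triamterene as the reference fluorophore.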
Experiment [10] is described as follows: qHTS assay to test for compound auto fluorescence at 535 nm (green) in HEK293 cell free culture (AID 720682). In a few lines:
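Green-label autofluorescence (485 nm excitation, 535 nm emission) measured on compound added to cell-free culture medium (DMEM, 10% FBS). Output is expressed relative to fluorescein.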

Experiment [11] can be described thus: qHTS assay to test for compound auto fluorescence at 590 nm (red) in HEK293 cell free culture (AID 720683). In a few lines: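 Cell-free wells of DMEM with 10% FBS received compound, and intrinsic fluorescence was read at excitation/emission 540/590 nm. Values expressed as equivalence to Rose Bengal sodium.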
A short description of experiment [12]: qHTS assay to test for compound auto fluorescence at 590 nm (red) in HepG2 cell free culture (AID 720684). In a few lines: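 Compounds are added to culture medium (MEM, 10% FBS) lacking cells, then fluorescence is read at excitation 540 nm, emission 590 nm, with Rose Bengal sodium as the equivalency standard.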
A short description of experiment [13]: qHTS assay to test for compound auto fluorescence at 535 nm (green) in HepG2 cell free culture (AID 720686).
In experiment [14] the target is Glucocorticoid receptor (Homo sapiens) (UniProt P04150). Put plainly: qHTS assay to identify small molecule agonists of the glucocorticoid receptor (GR) signaling pathway (AID 720691; active = well fitted activation curve with a large enough effect in the signal ratio in the repeat runs, not every such curve was filed as active; the % refers to the signal ratio). As to conditions: GR-bla HeLa, beta-lactamase reporter ratio, 18 h; activation: at 62.4 µM (top of the series). The essentials:
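Reporter read-out: fluorescence intensity following 2 h room-temperature LiveBLAzer B/G FRET substrate loading. Prior step: GR-bla HeLa cells held 4 h, then treated 18 h at 37 C.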

Experiment [15] has the same target. Put plainly: qHTS assay to identify small molecule antagonists of the glucocorticoid receptor (GR) signaling pathway (AID 720692; active = well fitted inhibition curve with a large enough effect in the signal ratio in the repeat runs, not every such curve was filed as active; the % refers to the signal ratio; note: potency is the fitted concentration of half-maximal effect). In a few lines:
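Dexamethasone (5 nM final) stimulated a stably integrated GRE-beta-lactamase reporter in HeLa cells during 18 h co-incubation with compounds; signal was quantified as fluorescence intensity of B/G FRET substrate after 2 h.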

Experiment [16] is described as follows: qHTS assay for small molecules that induce genotoxicity in human embryonic kidney cells expressing luciferase-tagged ATAD5 (AID 651632). Note: nearly all actives have a fitted effect of over 15% in size. In a few lines: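 Reporter cells (HEK293T) express luciferase-tagged ATAD5, a protein that accumulates after DNA damage. Treat 16 hr at 37C/5% CO2, add Amplite, wait 30 min at RT, and read luminescence.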
Experiment [17] is described as follows: qHTS assay for small molecule disruptors of the mitochondrial membrane potential (AID 720635). Note: potency is the fitted concentration of half-maximal effect. In a few lines: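 HepG2 cells exposed to compound 1 hr at 37C, then Mito-MPS dye 30 min. Ratio read of aggregate (540/590 nm) versus monomer (490/535 nm) fluorescence.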
A short description of experiment [18]: qHTS assay to test for compound auto fluorescence at 460 nm (blue) in HepG2 cell free culture (AID 720685). In a few lines: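 Compound (23 nL) or DMSO pinned into cell-free MEM with 10% FBS; blue fluorescence read at 405/460 nm excitation/emission, expressed as auto-fluorescence equivalency to triamterene.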
The nature of experiment [19]: qHTS assay to test for compound auto fluorescence at 460 nm (blue) in HepG2 cells (AID 720687). In a few lines: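 HepG2 cells in MEM with 10% FBS, attached overnight at 37 C, were exposed to compound or DMSO for 1 hr at 37 C, 5% CO2. Blue fluorescence was read at 405/460 nm, with triamterene as reference fluorophore.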
% is set by controls: 0 for no effect and ±100 for the full control effect.

Glucocorticoid receptor (Homo sapiens), sequence (P04150 whole entry, looked up): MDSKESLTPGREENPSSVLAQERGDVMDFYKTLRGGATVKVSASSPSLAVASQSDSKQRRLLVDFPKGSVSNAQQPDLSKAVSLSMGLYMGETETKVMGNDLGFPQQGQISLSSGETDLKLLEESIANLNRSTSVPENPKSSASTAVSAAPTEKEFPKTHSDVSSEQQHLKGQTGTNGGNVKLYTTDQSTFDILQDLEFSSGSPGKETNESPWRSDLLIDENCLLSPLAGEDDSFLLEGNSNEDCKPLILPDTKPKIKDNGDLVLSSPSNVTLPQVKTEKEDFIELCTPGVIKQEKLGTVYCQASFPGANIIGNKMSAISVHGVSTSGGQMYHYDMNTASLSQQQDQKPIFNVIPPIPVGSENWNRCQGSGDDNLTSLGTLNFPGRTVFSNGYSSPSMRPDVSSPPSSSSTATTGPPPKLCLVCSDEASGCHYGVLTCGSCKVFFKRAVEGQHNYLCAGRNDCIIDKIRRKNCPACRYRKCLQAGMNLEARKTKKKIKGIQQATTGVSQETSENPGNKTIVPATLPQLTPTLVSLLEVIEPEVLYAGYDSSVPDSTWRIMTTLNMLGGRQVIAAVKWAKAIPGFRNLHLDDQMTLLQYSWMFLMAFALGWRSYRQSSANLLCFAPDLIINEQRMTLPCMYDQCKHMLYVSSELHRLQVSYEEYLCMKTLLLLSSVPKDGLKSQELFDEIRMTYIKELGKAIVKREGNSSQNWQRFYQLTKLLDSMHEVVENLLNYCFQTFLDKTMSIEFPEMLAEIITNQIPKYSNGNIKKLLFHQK

For `CCCCCCCCC/C=C/CC1CC(=O)OC1=O` (configuration not stated), the Potency result in experiment [1], in experiment [2], in experiment [3] and in experiment [14] was “inactive” throughout. The call in [4], in experiment [5], in experiment [6], in [7], in [8] and in experiment [9] was inactive. The call in experiment [10], in experiment [11], in [12] and in experiment [13] was inactive. Also, the Potency in [15] was 49 µM (active).
On to `C=C(C)C(=O)Nc1ccc(Cl)c(Cl)c1`, for which the call in [16], in experiment [4], in [5], in experiment [6], in experiment [8] and in [9] was inactive. Also, the result in [10], in experiment [11] and in experiment [12] was inactive. Moreover, the Potency result in experiment [1] and in [2] was “inactive” throughout. The Potency in [17] was 19.5 µM (active) and 30.5 µM (active).
As for `Cc1ccc2oc(=O)ccc2c1`, the outcome in experiment [16], in experiment [4], in experiment [5], in experiment [6], in [8] and in experiment [9] was inactive. For the same molecule, the outcome in experiment [10], in [11], in experiment [12], in experiment [18] and in experiment [19] was inactive. Besides, the Potency result in experiment [1], in [2], in experiment [3], in experiment [17], in [14] and in experiment [15] was “inactive” in each case.
As to `O=C(O)[C@H](O)[C@@H](O)[C@H](O)[C@H](O)CO`, the call in experiment [16], in experiment [4], in experiment [5], in experiment [6], in [8] and in experiment [9] was inactive. The molecule was called inactive in experiment [10], in experiment [11], in experiment [12], in [18] and in experiment [13]. In addition, the Potency entry in experiment [2] and in experiment [3] was “inactive” in each case.
Consider `CCN(CC)CCCC(C)Nc1ccnc2cc(Cl)ccc12` (configuration not stated), for which the result in experiment [16], in [4], in experiment [5], in experiment [6], in experiment [7] and in experiment [8] was inactive. The result in experiment [9], in experiment [10], in experiment [11], in [12], in experiment [13] and in [19] was inactive. Besides, in experiment [2], the activity, negative = cytotoxicity was -6.84% [at 8.08 µM]. In addition, the Potency entry in [14] and in [15] was “inactive” in each case.
For the molecule `CC(C)c1ccc(S(=O)(=O)O)cc1`, the Potency entry in experiment [1], in [2], in experiment [3] and in experiment [17] was “inactive” throughout. For the same molecule, the molecule was classed as inactive in experiment [4], in experiment [5], in [6], in [7], in experiment [8] and in experiment [9]. The call in experiment [10], in [11], in experiment [12], in experiment [13] and in experiment [19] was inactive.
Consider `O=C(O)c1cc(C(=O)O)cc(S(=O)(=O)O)c1`, for which the Potency result in [1], in experiment [2], in [3], in [17], in experiment [14] and in [15] was “inactive” in each case. In addition, the molecule was classed as inactive in experiment [4], in experiment [5], in [6], in experiment [7], in [8] and in [9]. In addition, the result in experiment [10], in experiment [11], in experiment [12] and in experiment [19] was inactive.
For the molecule `CCCCCC/C(C=O)=C\c1ccccc1`, the Potency result in experiment [1], in experiment [2], in experiment [3], in experiment [14] and in experiment [15] was “inactive” throughout. Also, the result in experiment [4], in experiment [5], in experiment [6], in experiment [7], in experiment [8] and in experiment [9] was inactive. Moreover, the outcome in experiment [10], in [11], in experiment [12], in [18], in experiment [13] and in experiment [19] was inactive.
For `CCCCCC1=CCCC1=O`, the molecule was called inactive in experiment [16], in [4], in experiment [5], in [6], in experiment [8] and in experiment [9]. Besides, the outcome in [10], in [11], in [12], in experiment [18] and in [19] was inactive. Moreover, the Potency entry in [1], in experiment [2], in experiment [3], in [17], in experiment [14] and in experiment [15] was “inactive” in each case.
